In PubChem BioAssay (NCI):
About 83,000 compounds went through this panel and 20% of them were active in at least one assay; those are over-represented in the sample as a whole.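 Plates (96-well) were seeded with cells, treated with compound at one concentration, and incubated for 48 hours before percent growth was determined.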 Values without a mark were called inactive. Activity calls are given as the source filed them. The calls were made as follows: active = growth percent below 10; inactive = the rest.

Assays:
Experiment in all cases: NCI-60 one-dose screen, 48 h (100 = growth as untreated, 0 = no growth, -100 = all killed)
Conditions in all cases: 10 µM unless noted
NCI-H23 lung = test system: NCI-H23 lung
NCI-H226 lung = test system: NCI-H226 lung
NCI-H322M lung = test system: NCI-H322M lung
HOP-62 NSCLC = test system: HOP-62 NSCLC
NCI-H460 lung = test system: NCI-H460 lung
HOP-92 NSCLC = test system: HOP-92 NSCLC
NCI-H522 lung = test system: NCI-H522 lung
A549/ATCC NSCLC = test system: A549/ATCC NSCLC
786-0 renal = test system: 786-0 renal
COLO 205 colon = test system: COLO 205 colon
DU-145 prostate = test system: DU-145 prostate
K-562 leukemia = test system: K-562 leukemia
MALME-3M melanoma = test system: MALME-3M melanoma
MDA-MB-231 breast = test system: MDA-MB-231 breast
RXF 393 renal = test system: RXF 393 renal
SF-268 CNS = test system: SF-268 CNS
SF-295 CNS = test system: SF-295 CNS
SF-539 CNS = test system: SF-539 CNS
UACC-257 melanoma = test system: UACC-257 melanoma
M14 melanoma = test system: M14 melanoma

| Structure (SMILES) | growth (NCI-H23 lung) | growth (NCI-H226 lung) | growth (NCI-H322M lung) | growth (HOP-62 NSCLC) | growth (NCI-H460 lung) | growth (HOP-92 NSCLC) | growth (NCI-H522 lung) | growth (A549/ATCC NSCLC) | growth (786-0 renal) | growth (COLO 205 colon) | growth (DU-145 prostate) | growth (K-562 leukemia) | growth (MALME-3M melanoma) | growth (MDA-MB-231 breast) | growth (RXF 393 renal) | growth (SF-268 CNS) | growth (SF-295 CNS) | growth (SF-539 CNS) | growth (UACC-257 melanoma) | growth (M14 melanoma) |
| --- | --- | --- | --- | --- | --- | --- | --- | --- | --- | --- | --- | --- | --- | --- | --- | --- | --- | --- | --- | --- |
| CCOC(=S)SCc1ccc(Cl)cc1 | 111% | 101% | 102% | 101% | 110% | 49.3% | 87.2% | 80.4% | 98% | 145% | 106% | 110% | 107% | 85.4% | 87.6% | 106% | 89.4% | 114% | 100% | 99.1% |
| CCCNc1nc(SC)nc(-c2cccc(N)c2)c1C#N | 93.2% | 93.9% | 95.8% | 78.8% | 101% | 80.5% | 92.9% | 104% | 102% | 119% | 109% | 96.8% | 98% | 83.1% | 105% | 91.6% | 98.7% | 102% | 111% | 101% |
| C=C1CC2(OC1=O)C(=O)Nc1ccccc12 (stereo not given) | 67.7% | 72.9% | 93.8% | 108% | 77.8% | 9.19% (active) | -45.7% (active) | 100% | 76.2% | 10.3% | 43% | 21.8% | 12.4% | 65.6% | -13.3% (active) | 98% | 96% | 47.3% | 71.9% | 59.1% |
| C=C(C[n+]1ccccc1)[C@@H]1CC[C@]2(C(=O)OC)CC[C@]3(C)[C@H](CC[C@@H]4[C@@]5(C)CC[C@H](O)C(C)(C)[C@@H]5CC[C@]43C)[C@@H]12 | 97.4% | 89.5% | 101% | 93.5% | 105% | 82.9% | 78% | 105% | 102% | 102% | 114% | 95.7% | 103% | 114% | 106% | 97% | 103% | 91.2% | 100% | 102% |
| CCN(CC)Cc1cc(Nc2c3ccc(Cl)cc3nc3c(C)cccc23)ccc1O | -75.5% (active) | -28.1% (active) | -25.6% (active) | -74.6% (active) | -78.1% (active) | -62.7% (active) | -77.2% (active) | -15.5% (active) | -91.6% (active) | -92.4% (active) | 2.09% (active) | -31% (active) | -87% (active) | -48.6% (active) | -74.3% (active) | -79.8% (active) | -43.6% (active) | -96.5% (active) | -85.2% (active) | -88.5% (active) |
| COc1cc(-c2nc3ccccc3s2)ccc1NC(=O)COc1ccc(Cl)cc1 | 38.3% | 60% | 71% | 29.1% | 13.4% | 8.1% (active) | 38.6% | 49.2% | 16.8% | 52.8% | 82.1% | 74.9% | 48.3% | 45.9% | 66.3% | 29.4% | 29% | 26.7% | 85.3% | 60% |
| CCCCNP1(NCCCC)=NP(NCCCC)(NCCCC)=NP(NCCCC)(NCCCC)=NP(NCCCC)(NCCCC)=N1 | -49.6% (active) | 22.4% | 9.1% (active) | 10.2% | -8.78% (active) | -24.3% (active) | 7.68% (active) | 0.875% (active) | -6.24% (active) | -26.2% (active) | 16.5% | -26.4% (active) | -18.1% (active) | -20.9% (active) | 16.5% | 25.8% | -25% (active) | 34% | -22.5% (active) | 11.8% |
| O=C1/C(=C/c2ccc(F)cc2)CN(C(=O)CCN2CCC(=NO)CC2)C/C1=C\c1ccc(F)cc1 | -26.5% (active) | 72.8% | -11.8% (active) | -37.7% (active) | -26.9% (active) | -5.42% (active) | -72.6% (active) | 28.4% | -44.7% (active) | -81.9% (active) | -28% (active) | 5.22% (active) | -22.4% (active) | -55.6% (active) | -81% (active) | -23% (active) | -28.9% (active) | -63% (active) | -19.1% (active) | -10.6% (active) |
| CC(=O)Nc1ccc2c(c1)c(NC(C)=O)nn2C(=O)Nc1ccc(Cc2ccccc2)cc1 | 26.8% | 62.7% | 75.1% | 44.3% | 76.4% | -42.8% (active) | 76.3% | 92.1% | 67.9% | 102% | 83% | 18.2% | 86.5% | 69.9% | 92.6% | 46.6% | 54% | 80.9% | 87.2% | 63% |
| CN1/C(=C\C=C\C2=[N+](C)c3ccccc3C2(C)C)C(C)(C)c2ccccc21 | -6.67% (active) | 5.56% (active) | 8.56% (active) | 3.55% (active) | 0.247% (active) | -18.1% (active) | -41.7% (active) | 6.73% (active) | 2.93% (active) | -88.5% (active) | 25.2% | 6.42% (active) | -9.73% (active) | 6.24% (active) | -12.4% (active) | 26.4% | -11.3% (active) | 5.93% (active) | -40% (active) | -42.6% (active) |
| Cn1c2c(Cl)c(Cl)ccc2c2ccn3c(=O)c4ccccc4nc3c21 | 89% | 90.8% | 90.9% | 68% | 104% | 92.7% | 84.8% | 108% | 99.2% | 100% | 120% | 109% | 102% | 99.5% | 117% | 105% | 102% | 95.7% | 97% | 101% |
| C=C1CC[C@@H]2[C@](C)(COC(C)=O)[C@H](OC(C)=O)CC[C@@]2(C)[C@@H]1CC(NCc1ccc(F)cc1)C1=CCOC1=O (stereo not given in full) | 57.9% | 40.1% | 72.5% | 78.7% | 55.2% | 18.8% | 20.9% | 57.9% | 86.8% | 42.2% | 69.8% | 18.8% | 65.1% | 60.9% | 80.6% | 62.6% | 96.1% | 64.4% | 45.8% | 37.3% |
| CC(C)C1=C[C@@]23CC[C@@H]4[C@](C)(CCC[C@@]4(C)C(=O)OCC#CCN4CCCC4)[C@H]2C[C@@H]1[C@H]1C(=O)OC(=O)[C@H]13 | 94.9% | 96.1% | 88.5% | 91.9% | 103% | 94.1% | 78.7% | 98.4% | 103% | 111% | 89.2% | 68.5% | 89.6% | 98.3% | 110% | 93.1% | 97.3% | 92.1% | 96.5% | 96.6% |
| COc1ccc(-n2cc(-c3ccccc3)c3c(SCC(=O)N/N=C/c4ccc([N+](=O)[O-])cc4)ncnc32)cc1 | 88.9% | 84.2% | 106% | 100% | 113% | 98.3% | 91.5% | 105% | 95.3% | 109% | 114% | 110% | 110% | 102% | 113% | 98.5% | 105% | 97.9% | 107% | 108% |
| CCCCOc1ccc(NC(=O)n2nc(NC(C)=O)c3cc(NC(C)=O)ccc32)cc1 | 101% | 99% | 99.4% | 108% | 102% | 93% | 91.7% | 102% | 93.2% | 121% | 94.6% | 33.7% | 93.3% | 105% | 95.6% | 127% | 84% | 95% | 112% | 95.2% |
